Data from PubChem BioAssay.
Calls of active or inactive are those of the source.

Experiments:
[1] = binders of probe aFSTL3 on microarray, primary screen, stem cell growth factor project, biochemical, small-molecule microarray, fluorescence 635/667 (AID 1064); conditions: higher = more signal;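 note: measures binding of the biotinylated anti-FSTL3 antibody to printed compounds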
[2] = binders from COS7 lysate, DM2A8 probe, primary screen, torsin A project, cell lysate, small-molecule microarray, fluorescence 635/667 (AID 1065); conditions: higher = more signal, COS7 lysate expressing mutant human TOR1A
[3] = binders of probe aFGF2 on microarray, primary screen, stem cell growth factor project, biochemical, small-molecule microarray, fluorescence 635/667 (AID 1067); conditions: higher = more signal;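 note: measures binding of biotinylated aFGF2 protein to printed compounds on slides; z-score merges feature fluorescence and signal-to-noise across triplicate slides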
[4] = binders of probe aFGF10 on microarray, primary screen, stem cell growth factor project, biochemical, small-molecule microarray, fluorescence 635/667 (AID 1071); conditions: higher = more signal;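 note: score merges 667 nm spot intensity and signal to noise from triplicate slides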
[5] = biological target: Neurogenic locus notch homolog protein 2 (Homo sapiens) (UniProt Q04721); test: Notch2 binders on small-molecule microarrays, primary screen, biochemical, small-molecule microarray, 635 nm fluorescence, stem cell growth factors (AID 1073); conditions: Notch2 binding, higher = more signal
[6] = biological target: Pro-neuregulin-1, membrane-bound isoform (Homo sapiens) (UniProt Q02297); test: NRG1 binders on small-molecule microarrays, primary screen, psychiatric disease protein project, biochemical, small-molecule microarray, fluorescence 635/667 (AID 1075); conditions: NRG1 binding, 635 nm fluorescence, higher = more signal;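 note: score combines 667 nm spot fluorescence with signal to noise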
Pro-neuregulin-1, membrane-bound isoform (Homo sapiens), sequence (Q02297 whole entry, looked up, the tested form may be a part, canonical isoform): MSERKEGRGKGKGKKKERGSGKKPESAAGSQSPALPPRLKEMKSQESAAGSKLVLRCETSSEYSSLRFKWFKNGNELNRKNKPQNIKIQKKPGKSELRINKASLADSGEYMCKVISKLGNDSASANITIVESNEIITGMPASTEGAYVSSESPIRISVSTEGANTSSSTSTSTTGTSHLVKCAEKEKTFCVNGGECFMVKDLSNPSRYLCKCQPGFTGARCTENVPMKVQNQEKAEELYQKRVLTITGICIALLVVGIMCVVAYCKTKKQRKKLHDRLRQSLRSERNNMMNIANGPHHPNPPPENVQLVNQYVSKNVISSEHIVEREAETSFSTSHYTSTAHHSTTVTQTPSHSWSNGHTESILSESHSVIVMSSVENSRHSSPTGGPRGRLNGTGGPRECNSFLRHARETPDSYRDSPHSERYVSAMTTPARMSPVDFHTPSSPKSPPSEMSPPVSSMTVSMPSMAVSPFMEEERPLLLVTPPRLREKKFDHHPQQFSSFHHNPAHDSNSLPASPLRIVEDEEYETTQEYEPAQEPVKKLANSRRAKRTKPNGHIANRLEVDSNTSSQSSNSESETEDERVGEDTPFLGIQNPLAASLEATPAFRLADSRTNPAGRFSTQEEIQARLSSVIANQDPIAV

[7] = test system: Neuregulin-1 EGF-like domain; test: binders of neuregulin-1 EGF-like domain, primary screen, biochemical, small-molecule microarray, 635 nm fluorescence (AID 1081); conditions: small-molecule microarray binding, higher = more signal;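 note: binding of the protein to compounds printed on small-molecule microarray slides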
[8] = FRG1 promoter luciferase signal modulators, primary screen, FRG1 inhibition for FSHD, cell-based, C2C12 myotubes, firefly/Renilla luciferase, luminescence (AID 1084); conditions: higher = more signal, called active from +8 up or from −8 down
[9] = binders of probe aFST on microarray, primary screen, stem cell growth factor project, biochemical, small-molecule microarray, fluorescence 635/667 (AID 1086); conditions: higher = more signal;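 note: score merges 667 nm fluorescence with signal-to-noise of each printed compound spot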
[10] = binders of probe aHhip on microarray, primary screen, stem cell growth factor project, biochemical, small-molecule microarray, fluorescence 635/667 (AID 1087); conditions: higher = more signal;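 note: score merges spot fluorescence at 667nm with spot signal to noise ratio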
[11] = test system: PRMT1 (protein arginine N-methyltransferase 1); test: PRMT1 binders on small-molecule microarrays, primary screen, biochemical, small-molecule microarray, 635 nm fluorescence (AID 1088); conditions: small-molecule microarray binding, higher = more signal;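 note: binding of Prmt1 protein to compounds spotted on small-molecule microarray slides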
[12] = yeast growth modulation, basal conditions, primary screen, YJM789 clinical isolate, OD600, 24 h (AID 1089);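 note: growth of clinical yeast isolate S. cerevisiae YJM 789 seeded 1000 cells per well; test concentration not given here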; conditions: S. cerevisiae YJM789 growth, higher = more signal, called active from +8 up or from −8 down
[13] = fission yeast growth modulation, primary screen, strain 972, OD600, 24 h, no modulator (AID 1090);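 note: basal condition with compound alone and no growth modifier present; test concentration not given here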; conditions: S. pombe 972 growth, higher = more signal, called active from +8 up or from −8 down
[14] = S. cerevisiae growth modulation with rapamycin, primary screen, strain BY4716, OD600, 96 h (AID 1091); conditions: higher = more signal, called active from +8 up or from −8 down; note: test concentration not given here
[15] = biological target: Torsin-1A-interacting protein 2 (Homo sapiens) (UniProt Q8NFQ8); test: LULL1 binders on small-molecule microarray, primary screen, cell lysate, human LULL1 lysate, 635/667 nm fluorescence (AID 1092); conditions: hLULL1 lysate binding, 635 nm fluorescence, higher = more signal;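 note: probe is lysate of COS7 cells overexpressing human LULL1; score merges per-feature 667 nm fluorescence with signal-to-noise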
Torsin-1A-interacting protein 2 (Homo sapiens), sequence (Q8NFQ8 whole entry, looked up): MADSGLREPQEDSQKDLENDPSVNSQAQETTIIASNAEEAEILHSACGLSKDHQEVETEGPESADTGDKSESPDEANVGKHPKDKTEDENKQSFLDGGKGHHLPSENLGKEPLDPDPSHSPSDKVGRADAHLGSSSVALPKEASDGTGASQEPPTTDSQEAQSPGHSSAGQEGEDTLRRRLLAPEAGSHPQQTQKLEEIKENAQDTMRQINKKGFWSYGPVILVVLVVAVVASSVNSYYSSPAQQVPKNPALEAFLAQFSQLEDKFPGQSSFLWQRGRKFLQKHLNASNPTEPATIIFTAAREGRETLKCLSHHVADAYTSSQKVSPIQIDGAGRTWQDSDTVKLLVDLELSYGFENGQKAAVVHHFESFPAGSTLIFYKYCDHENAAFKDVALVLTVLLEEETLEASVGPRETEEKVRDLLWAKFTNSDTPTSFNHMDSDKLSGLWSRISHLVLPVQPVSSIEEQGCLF

[16] = E. coli growth modulation, two-sided OD650, primary screen, E. coli filamentation project, strain DRC41, 24 h (AID 1093); conditions: OD650, 24 h, higher = more signal, called active from +8 up or from −8 down;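 note: MC1000 strain lacking acrAB efflux and sulA so SOS filamentation is blocked; test concentration not given here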
[17] = small-molecule microarray binders of probe aLefty2, primary screen, biochemical, biotinylated probe, 635/667 nm fluorescence (AID 1094); conditions: higher = more signal;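 note: score merges spot fluorescence near 667 nm with spot signal-to-noise ratio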
[18] = test system: Noggin (protein binding on small-molecule microarray); test: Noggin binders on small-molecule microarray, primary screen, biochemical, 635/667 nm fluorescence (AID 1095); conditions: 635 nm fluorescence, higher = more signal;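 note: score merges 667 nm feature fluorescence with signal to noise over triplicate slides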
[19] = biological target: Neurogenic locus notch homolog protein 3 (Homo sapiens) (UniProt Q9UM47); test: NOTCH3 binders on small-molecule microarray, primary screen, biochemical, 635/667 nm fluorescence (AID 1096); conditions: NOTCH3 binding, 635 nm fluorescence, higher = more signal
Neurogenic locus notch homolog protein 3 (Homo sapiens), sequence (Q9UM47 whole entry, looked up): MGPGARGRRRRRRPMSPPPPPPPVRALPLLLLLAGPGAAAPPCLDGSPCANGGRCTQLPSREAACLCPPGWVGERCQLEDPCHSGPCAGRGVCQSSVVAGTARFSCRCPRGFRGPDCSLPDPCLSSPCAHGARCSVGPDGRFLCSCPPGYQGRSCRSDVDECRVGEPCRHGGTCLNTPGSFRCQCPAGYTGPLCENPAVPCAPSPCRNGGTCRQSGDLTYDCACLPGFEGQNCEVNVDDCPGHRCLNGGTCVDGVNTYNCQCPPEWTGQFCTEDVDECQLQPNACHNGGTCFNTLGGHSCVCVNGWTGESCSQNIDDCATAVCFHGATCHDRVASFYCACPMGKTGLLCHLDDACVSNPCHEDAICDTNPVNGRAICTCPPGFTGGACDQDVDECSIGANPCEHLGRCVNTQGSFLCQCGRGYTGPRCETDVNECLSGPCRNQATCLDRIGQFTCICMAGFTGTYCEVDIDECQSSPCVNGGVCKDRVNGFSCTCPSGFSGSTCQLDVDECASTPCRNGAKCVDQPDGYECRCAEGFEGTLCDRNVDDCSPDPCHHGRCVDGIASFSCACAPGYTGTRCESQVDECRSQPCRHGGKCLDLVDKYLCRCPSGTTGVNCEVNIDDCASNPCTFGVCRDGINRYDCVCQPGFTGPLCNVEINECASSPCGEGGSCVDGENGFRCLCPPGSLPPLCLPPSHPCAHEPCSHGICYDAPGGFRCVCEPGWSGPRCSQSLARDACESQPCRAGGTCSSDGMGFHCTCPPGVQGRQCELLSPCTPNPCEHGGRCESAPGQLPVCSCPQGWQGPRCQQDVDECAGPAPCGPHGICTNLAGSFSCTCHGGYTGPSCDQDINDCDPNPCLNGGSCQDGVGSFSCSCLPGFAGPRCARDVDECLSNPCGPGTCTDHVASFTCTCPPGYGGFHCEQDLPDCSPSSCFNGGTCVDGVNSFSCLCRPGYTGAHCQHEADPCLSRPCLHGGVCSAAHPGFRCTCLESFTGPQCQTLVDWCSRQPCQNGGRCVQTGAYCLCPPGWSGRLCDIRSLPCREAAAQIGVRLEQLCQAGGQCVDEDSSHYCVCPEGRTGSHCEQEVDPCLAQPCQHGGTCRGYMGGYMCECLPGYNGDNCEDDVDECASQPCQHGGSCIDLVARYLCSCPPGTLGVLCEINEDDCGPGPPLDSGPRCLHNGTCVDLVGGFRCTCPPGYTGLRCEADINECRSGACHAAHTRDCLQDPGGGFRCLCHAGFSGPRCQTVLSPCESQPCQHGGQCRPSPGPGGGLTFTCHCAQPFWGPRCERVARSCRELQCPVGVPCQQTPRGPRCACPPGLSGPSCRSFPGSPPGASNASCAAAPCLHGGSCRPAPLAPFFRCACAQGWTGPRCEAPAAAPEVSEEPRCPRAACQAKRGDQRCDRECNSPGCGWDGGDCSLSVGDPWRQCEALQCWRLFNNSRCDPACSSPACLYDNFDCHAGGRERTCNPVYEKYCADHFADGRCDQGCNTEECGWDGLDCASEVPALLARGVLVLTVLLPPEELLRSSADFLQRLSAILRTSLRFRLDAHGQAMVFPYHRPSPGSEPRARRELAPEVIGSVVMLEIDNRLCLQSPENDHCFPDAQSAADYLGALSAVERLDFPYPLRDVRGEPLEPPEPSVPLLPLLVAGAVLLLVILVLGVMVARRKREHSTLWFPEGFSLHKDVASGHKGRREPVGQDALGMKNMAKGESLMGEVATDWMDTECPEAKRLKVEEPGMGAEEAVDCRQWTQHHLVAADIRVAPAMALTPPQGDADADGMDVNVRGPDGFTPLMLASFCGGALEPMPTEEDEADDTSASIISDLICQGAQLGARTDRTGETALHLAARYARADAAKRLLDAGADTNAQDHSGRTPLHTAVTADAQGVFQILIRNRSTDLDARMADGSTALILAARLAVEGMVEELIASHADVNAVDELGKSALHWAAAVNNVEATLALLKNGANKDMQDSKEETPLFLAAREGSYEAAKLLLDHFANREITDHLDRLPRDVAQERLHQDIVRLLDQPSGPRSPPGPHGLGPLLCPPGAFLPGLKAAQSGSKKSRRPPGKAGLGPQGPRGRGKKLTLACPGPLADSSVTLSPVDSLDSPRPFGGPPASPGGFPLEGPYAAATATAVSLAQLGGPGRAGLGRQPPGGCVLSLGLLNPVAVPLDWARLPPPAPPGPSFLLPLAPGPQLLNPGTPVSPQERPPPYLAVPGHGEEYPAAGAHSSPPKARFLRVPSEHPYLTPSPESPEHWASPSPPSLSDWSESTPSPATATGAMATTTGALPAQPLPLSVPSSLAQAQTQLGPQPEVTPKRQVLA

[20] = small-molecule microarray binders of probe aEGFR, primary screen, biochemical, biotinylated probe, 635/667 nm fluorescence (AID 1097); conditions: higher = more signal;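 note: probe is a biotinylated anti-EGFR antibody binding compounds printed on slides; score combines fluorescence near 667 nm and signal to noise of each spot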

SMILES	composite z-score [1]	composite z-score [2]	composite z-score [3]	composite z-score [4]	composite z-score [5]	composite z-score [6]	composite z-score [7]	z-score [8]	composite z-score [9]	composite z-score [10]	composite z-score [11]	z-score [12]	z-score [13]	z-score [14]	composite z-score [15]	z-score [16]	composite z-score [17]	composite z-score [18]	composite z-score [19]	composite z-score [20]
COc1ccc([Si](C)(C)[C@H]2[C@H](CC(=O)N3CCC[C@H]3CO)O[C@@]3(C(=O)N(Cc4cccc(N5CCCCC5=O)c4)c4ccccc43)[C@@H]2C)cc1	-0.381	0.519	-0.126	0.682	0.757	0.836	1.14	-3.74 (inactive)	0.0346	-0.0296	1.52	-0.439 (inactive)	0.294 (inactive)	-1.23 (inactive)	1.98	0.561 (inactive)	-0.174	1.23	1.09	-0.139
C=CCNC(=O)[C@H]1[C@@H]2C(=O)O[C@@H](c3ccccc3)[C@@H](c3ccccc3)N2[C@@H](c2ccc(O)cc2)[C@]12C(=O)N(C(=O)OCCOC)c1ccc(C#Cc3ccc(OC)cc3)cc12	0.165	0.383	0.0106	0.978	0.759	0.788	0.995	0.75 (inactive)	0.307	-0.0672	1.42	0.622 (inactive)	0.074 (inactive)	1.66 (inactive)	2.23	-0.866 (inactive)	-0.0302	0.44	0.892	0.0219
COCCCNC(=O)[C@@]1(CCC(=O)OC(C)(C)C)N=C(c2ccc(OCCCO)cc2)O[C@H]1c1ccccc1	0.593	0.737	0.0584	0.186	1.23	1.64	1.3	-1.79 (inactive)	1.16	0.0424	1.53	0.241 (inactive)	-0.629 (inactive)	0.0716 (inactive)	3.51	1.25 (inactive)	0.0296	1.56	0.275	0.0682
COc1ccc(C(O)C2C=CC3C(=O)N(C)C(=O)C3N2Nc2ccccc2)cc1 (stereo not given)	0.402	0.467	0.042	0.701	1.7	2.03	1.27	1.71 (inactive)	0.791	-0.271	1.29	-0.0991 (inactive)	-0.546 (inactive)	0.695 (inactive)	3.3	-0.238 (inactive)	0.156	-0.357	1.06	0.147
CCCCCCCCCCC(O)C1C=CC2C(=O)N(C)C(=O)C2N1Nc1ccccc1 (stereo not given)	0.889	0.149	-0.229	-1.07	-0.932	0.0962	-0.101	0.767 (inactive)	-0.191	-0.469	-1.19	0.875 (inactive)	-1.53 (inactive)	0.882 (inactive)	0.8	-1.87 (inactive)	-0.405	-0.387	-1.4	-0.247
CCCCC=C[C@@H](NC(=O)C(C)(C)C)c1ccccc1	0.0905	0.161	0.0775	0.57	1.5	1.07	0.357	-0.751 (inactive)	0.553	0.388	0.956	0.924 (inactive)	1.84 (inactive)	4.33 (inactive)	1.08	-1.46 (inactive)	0.0769	-0.0096	1.11	0.313
C=C(CCCC)/C(=C/C[C@@H](OC(C)=O)c1cccc(OCCO)c1)c1cc(C(=O)OC)ccc1OC	0.289	-0.0739	-0.14	0.222	0.0199	0.361	0.31	0.942 (inactive)	-0.0258	-0.0618	1.57	-0.397 (inactive)	0.86 (inactive)	-0.709 (inactive)	0.709	0.236 (inactive)	-0.0524	0.656	0.0716	-0.0698
CC[C@@H](O[Si](C#C[Si](C(C)C)(C(C)C)C(C)C)(C(C)C)C(C)C)c1cn(Cc2cccc(Cl)c2)nn1	-0.385	0.6	-0.0594	0.238	0.863	-0.019	0.69	-0.0554 (inactive)	0.197	-0.0003	0.869	0.978 (inactive)	0.719 (inactive)	1.44 (inactive)	-0.0557	0.909 (inactive)	-0.138	0.523	0.932	-0.113
CS(=O)(=O)CCOC(=O)C1=CC(CCCO)=CC(C2CC2)N(Cc2sc3ccccc3c2Cl)C=C1C(=O)OCCS(C)(=O)=O (stereo not given)	-0.143	0.0105	0.0498	0.4	1.36	1.92	1.18	-0.133 (inactive)	0.903	-0.134	1.13	-0.853 (inactive)	-5.1 (inactive)	-1.47 (inactive)	3.09	0.189 (inactive)	0.247	0.482	1.09	0.0432
C=C(COC)C(=O)CC[C@H](OC(C)=O)c1ccc(CO)o1	-0.374	0.275	-0.148	0.265	-0.0537	0.0866	0.0976	-0.28 (inactive)	-0.225	-0.132	-0.451	-1.16 (inactive)	-0.603 (inactive)	-1.46 (inactive)	2	1.5 (inactive)	-0.0963	1.31	0.651	-0.067
C=CC[C@]1(C(N)=O)N=C(c2ccc(OCCCO)cc2)O[C@H]1c1ccccc1N=[N+]=[N-]	0.951	-0.385	0.087	0.672	0.737	1.8	1.06	2.63 (inactive)	1.69	-0.306	1.37	0.344 (inactive)	-1.3 (inactive)	0.673 (inactive)	3.33	1.94 (inactive)	0.239	0.301	0.923	0.0049
COC(=O)[C@@]1(Cc2ccc(OC)cc2)[C@H]2c3cc(C(=O)N(C)C)n(Cc4c(CO)[nH]cc(C)c4=O)c3C[C@H]2CN1C(=O)c1ccccc1	0.466	0.249	-0.015	-0.112	1.56	2.09	1.37	2.07 (inactive)	1.47	1.81	-0.922	0.0886 (inactive)	0.95 (inactive)	-0.622 (inactive)	3.22	-1.28 (inactive)	0.334	0.0072	0.0193	0.215
COCCCNC(=O)[C@@]1(c2ccc([N+](=O)[O-])cc2)CC(=O)N(C2CCCCC2)[C@@H]1c1ccc(CO)cc1I	0.234	1.2	0.0247	0.0624	-0.161	0.944	1.31	-1.27 (inactive)	-0.0119	0.259	1.54	-0.307 (inactive)	-0.314 (inactive)	-0.0938 (inactive)	0.83	0.556 (inactive)	0.0561	0.39	0.0429	-0.0967
COc1ccc(CCNC(=O)[C@@]2(c3ccc([N+](=O)[O-])cc3)CC(=O)N(C3CCCCC3)[C@@H]2c2ccc(CO)cc2I)cc1	0.897	0.0603	0.0903	0.33	0.964	0.486	0.827	-1.64 (inactive)	-0.121	0.386	1.39	0.717 (inactive)	0.0908 (inactive)	5.88 (inactive)	2.34	0.793 (inactive)	-0.0544	0.153	0.594	0.227
C=C(COC)/C(=C/C[C@@H](OC(C)=O)c1cccc(OCCO)c1)c1cnc2ccccc2c1	0.305	-0.116	-0.076	0.826	1.63	0.679	1.18	3.42 (inactive)	0.134	-0.214	1.38	-2.07 (inactive)	-6.62 (inactive)	-1.38 (inactive)	1.07	1.03 (inactive)	0.0303	0.822	1.04	-0.0653
CC(C)c1ccc(NN2C(C(O)C(C)c3ccccc3)C=CC3C(=O)N(c4ccccc4)C(=O)C32)cc1 (stereo not given)	1.31	1.04	0.51	1.08	1.71	2.09	1.12	-0.632 (inactive)	1.97	-0.12	1.57	-0.202 (inactive)	0.0423 (inactive)	1.21 (inactive)	3.18	-1.28 (inactive)	0.57	0.272	1.07	0.298
COCCOC(=O)N1C(=O)[C@@]2(c3cc(C#CC4(O)CCCCCC4)ccc31)[C@H](C(N)=O)[C@H]1C(=O)O[C@H](c3ccccc3)[C@H](c3ccccc3)N1[C@@H]2c1ccc(OCCO)cc1	-0.243	1.08	0.0664	0.69	1.42	0.775	1.22	1.1 (inactive)	0.388	0.189	1.54	1.73 (inactive)	-0.0624 (inactive)	5.03 (inactive)	2.51	0.662 (inactive)	0.0723	1.2	1.09	0.104
CN(C)CCCCCCNC(=O)[C@@H]1C[C@@H]2C(=O)N[C@@H](CCCC[N+](C)(C)C)C(=O)N2[C@@H]1c1cccc(OCCO)c1	0.516	0.869	-0.0707	-0.431	-0.558	-0.538	0.801	3.98 (inactive)	-0.516	-0.333	-0.357	-3.6 (inactive)	-1 (inactive)	-1.17 (inactive)	2.79	0.797 (inactive)	0.141	-0.349	0.363	-0.108
COc1ccc([Si](C)(C)[C@H]2[C@H](CC(=O)N(CCO)Cc3ccccc3)O[C@@]3(C(=O)N(Cc4ccc(N5C(=O)c6cccc7cccc5c67)cc4)c4ccccc43)[C@@H]2C)cc1	-0.0915	0.285	-0.0249	0.479	0.141	1.14	1.14	-3.26 (inactive)	0.193	0.12	1.48	0.614 (inactive)	0.685 (inactive)	2.87 (inactive)	2.15	0.222 (inactive)	0.748	1.36	1.12	0.0059
CN1C(=O)C2C=CC(C(O)COCc3ccccc3)N(Nc3ccc([N+](=O)[O-])cc3[N+](=O)[O-])C2C1=O (stereo not given)	0.0982	-0.0795	0.0952	0.475	0.172	0.0948	0.752	1.16 (inactive)	0.329	-0.167	0.332	0.629 (inactive)	-1.58 (inactive)	0.308 (inactive)	1.78	-0.278 (inactive)	0.229	-0.39	-0.282	-0.146
